Test results reported in PubChem BioAssay (NCI).
Compounds without any hit were thinned out: in the full panel of roughly 83,000, 20% have a hit.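 Treatment: one concentration, 48 hours, 96-well format. Scoring: percent growth, with anything below 10 considered active.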 Calls of active or inactive are those of the source.

tested on: MALME-3M melanoma; test: NCI-60 one-dose screen, 48 h (100 = growth as untreated, 0 = no growth, -100 = all killed); conditions: 10 µM unless noted

Question: `CC(=O)Nc1ccc2c(c1)Cc1c(F)cccc1-2` was tested. Which growth did it give?
Answer: Its growth is 130% (inactive).

Question: How did the growth turn out when `COc1ccc(-c2cncnc2N)cc1OC` was run?
Answer: The growth was 111% (inactive).

Question: Which growth does the source give for `CN(C)c1ccc2cc(-c3ccc(Cl)c(Cl)c3)c(N)nc2c1` here?
Answer: Its growth is 29.8% (inactive).

Question: For `O=C(Nc1ccccn1)[C@H](O)[C@@H](O)C(=O)N1CCOCC1`, which growth is on record?
Answer: The growth was 114% (inactive).

Question: Which growth does the source give for `O=C(NC(=S)Nc1ccc(-c2nc3ccccc3[nH]2)cc1)c1ccc2ccccc2c1` here?
Answer: Its growth is -12% (active).

Question: `CCCCCCN(CCCCCC)CC(O)c1cccc2ccc(Cl)cc12` (centres undefined) was tested. Which growth did it give?
Answer: The growth was 65.6% (inactive).

Question: `Cc1ccc(S(=O)(=O)N(CC[C@@H]2C[C@H]2c2cc3ccccc3o2)C(=O)NC2CCCCC2)cc1` was tested. Which growth did it give?
Answer: Its growth is 96.1% (inactive).

Question: `Clc1ccc2[nH]c3c(NCCCN4CCOCC4)ncnc3c2c1` was tested. Which growth did it give?
Answer: The growth was 93.9% (inactive).

Question: How did the growth turn out when `Fc1ccc(Nc2ccc3cc(OCCCN4CCOCC4)ccc3n2)cc1F` was run?
Answer: Its growth is 42.6% (inactive).

Question: `CNC(=O)NCC1OC(n2cnc3c(NC(=O)Nc4ccccc4)ncnc32)C2OC(C)(C)OC12` (centres undefined) was tested. Which growth did it give?
Answer: The growth was 75.7% (inactive).

Question: With `CCN(CC)CCOC(=O)Nc1ccccc1Cl` as the molecule, how does the growth read?
Answer: Its growth is 95.7% (inactive).

Question: Which growth does the source give for `N=C(N)c1ccc(-c2ccc(-c3ccc(Cl)c(Cl)c3)o2)cc1` here?
Answer: The growth was 53.6% (inactive).

Question: With `Cc1[nH]c(-c2nc3ccccc3[nH]2)c(C)c1C(=O)N1CCc2sccc2C1` as the molecule, how does the growth read?
Answer: Its growth is 85.9% (inactive).

Question: Which growth does the source give for `CC(C)(C)c1ccc(C(=O)Nc2sc3c(c2C(N)=O)CCC(=O)C3)cc1` here?
Answer: The growth was -53.4% (active).

Question: Which growth does the source give for `Cc1nc(Nc2ccccn2)sc1C(=O)/C=C/c1ccc(Br)cc1` here?
Answer: The growth was 77.1% (inactive).

Question: For `C/C(=N\NC(=O)Cn1c(-c2ccc(S(C)(=O)=O)cc2)nc2cc(Cl)ccc21)c1ccc(Cl)cc1`, which growth is on record?
Answer: The growth was 90.3% (inactive).

Question: For `CCOC(=O)c1c(C)[nH]c(C(=O)CCC(=O)OC)c1C`, which growth is on record?
Answer: Its growth is 98.7% (inactive).

Question: With `C=C1C(=O)O[C@H]2[C@H]1CC/C(COC(=O)NCc1ccc(Cn3c(=O)sn(CCCCl)c3=O)cc1)=C\CC[C@@]1(C)O[C@@H]21` as the molecule, how does the growth read?
Answer: Its growth is -57.1% (active).

Question: `COc1cc(C2C=C(c3cccc(NC(C)=O)c3)Nc3ncnn32)cc(OC)c1OC` (centres undefined) was tested. Which growth did it give?
Answer: The growth was 25.6% (inactive).

Question: With `O=C(Oc1ccc[nH]c1=O)c1cc([N+](=O)[O-])cc([N+](=O)[O-])c1` as the molecule, how does the growth read?
Answer: The growth was 156% (inactive).

Question: How did the growth turn out when `COc1ccc(Oc2nc(Nc3ccc(N4CCOCC4)nc3)ncc2NC(=O)c2cc(OC)cc(OC)c2)cc1` was run?
Answer: The growth was 107% (inactive).

Question: Which growth does the source give for `COC(=O)c1ccc2oc(NC(=O)c3ccc(N4CCOCC4)c([N+](=O)[O-])c3)nc2c1` here?
Answer: The growth was 90.5% (inactive).

Question: Which growth does the source give for `O=C1Nc2ccccc2/C1=N/N=C/c1ccc(OC2OC(CO)C(O)C(O)C2O)cc1` (centres undefined) here?
Answer: The growth was 101% (inactive).

Question: With `C=CC(=O)Nc1cccc(C)c1Nc1cc(-c2cccnc2Cc2c(C)c(OC)cc(OC)c2C)ncn1` as the molecule, how does the growth read?
Answer: Its growth is 66.1% (inactive).

Question: How did the growth turn out when `OC(COc1cccc2ccccc12)CN1CCN(c2ccccc2)CC1` (centres undefined) was run?
Answer: The growth was 97.7% (inactive).

Question: `CC(=O)Nc1cccc(C2=CC(c3ccc(C)cc3)n3ncnc3N2)c1` (centres undefined) was tested. Which growth did it give?
Answer: The growth was 119% (inactive).

Question: `O=C(CC12CC3CC(CC(C3)C1)C2)NCCOCCOCCNC(=O)c1cc2c(o1)C(=O)c1ccccc1C2=O` was tested. Which growth did it give?
Answer: Its growth is -97.1% (active).

Question: `N=C(N)c1ccc(-c2ccc(/C=C/c3ccccc3)s2)cc1` was tested. Which growth did it give?
Answer: Its growth is 61.2% (inactive).

Question: Which growth does the source give for `CNC1(C#N)CCN(Cc2ccccc2)CC1` here?
Answer: The growth was 226% (inactive).

Question: How did the growth turn out when `O=C(/C=C/C12c3ccccc3C(c3ccccc31)C1C(=O)N(c3ccccc3)C(=O)C12)c1ccc(Cl)cc1` (centres undefined) was run?
Answer: Its growth is -32.7% (active).

Question: Which growth does the source give for `CCNCCNc1cc(-c2ccc(Cl)cc2)c(C#N)c2nc3ccccc3n12` here?
Answer: Its growth is -80.2% (active).

Question: With `CN(C)c1ccc2cc(-c3ccccc3F)c(N)nc2c1` as the molecule, how does the growth read?
Answer: Its growth is -22.1% (active).

Question: How did the growth turn out when `O=C1Nc2ccccc2/C1=N/N=C/c1c[nH]c2ccccc12` was run?
Answer: The growth was 71.8% (inactive).

Question: Which growth does the source give for `COc1ccc(/C=C(\C#N)n2nnc3ccccc32)cc1` here?
Answer: Its growth is 44.1% (inactive).

Question: `N#Cc1c(Oc2ccc([N+](=O)[O-])cc2)nc2sc3cc(Cl)ccc3n2c1=N` was tested. Which growth did it give?
Answer: The growth was -10.6% (active).

Question: With `O=C(NCCOCCOCCOCCNC(=O)c1cc2c(o1)C(=O)c1ccccc1C2=O)NC12CC3CC(CC(C3)C1)C2` as the molecule, how does the growth read?
Answer: Its growth is -94.5% (active).

Question: `O=C(Oc1ccc([N+](=O)[O-])cc1)c1ccc(CBr)cc1` was tested. Which growth did it give?
Answer: The growth was 97.9% (inactive).

Question: How did the growth turn out when `CCn1c(Sc2nnc(NC(=O)CCN3CCCC3)s2)nc2c1c(=O)n(C)c(=O)n2C` was run?
Answer: Its growth is 107% (inactive).

Question: Which growth does the source give for `CC(=[N-])N1CCC[C@@H](Nc2c3ccccc3nc3ccccc23)C1.[Cl][Pt].[NH-]CCC[NH-]` here?
Answer: Its growth is 20.7% (inactive).
